Data published in PubChem BioAssay (NCI).
The panel holds about 83,000 compounds, 20% with a hit somewhere; the sample as a whole holds those more often.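 Single-dose data. Exposure time 48 hours. Values below 10 considered active.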 Values without a mark were called inactive. Calls of active or inactive are those of the source.

The molecules below were run on RPMI-8226 leukemia (assay: NCI-60 one-dose screen, 48 h (100 = growth as untreated, 0 = no growth, -100 = all killed)). Details: 10 µM unless noted.
Procedure: Growth inhibition of the RPMI-8226 human tumor cell line is measured as a screen for anti-cancer activity. Cells are grown in 96 well plates and exposed to the test compound for 48 hours. Compounds are tested at a single concentration, which is 10^-5 M for most compounds. The reported endpoint is percent growth (GI% or GIPRCNT), where numbers from 0 - 100% represent growth inhibition, and numbers from -100% - 0 represent cell death. For example, a value of 40 represents 60% growth inhibition. A value of 0 means no net growth occurred over the course of the experiment. A value of -40 indicates 40% of cells at the beginning of the experiment died by the end of the experiment. A value of -100 means all cells are dead at the end of the experiment.
NCI-60 Human Tumor Cell Lines Screen was performed using the standard one-dose NCI protocol, which is described in more detail at https://dtp.cancer.gov/discovery_development/nci-60/default.htm.
Compounds with GIPRCNT values below 10 were considered active. Activity score was based on GIPRCNT using the following formula: […]
Score is 0 for GIPRCNT values of 100 or above, 50 for GIPRCNT values of 0, and 100 for GIPRCNT values of -100.

SMILES | growth
CCCCCN(CCCCC)CCCNc1c2c(nc3ccc(Cl)cc13)CCCC2 | 4.62% (active)
Cc1cc(Cl)ccc1Nc1nc(C(F)(F)F)ccc1C(=O)N/N=C/c1ccc(Cl)cc1 | -12.7% (active)
Cc1csc(C#Cc2cncc(O)c2)n1 | 98.5%
Cc1ccc(S(=O)(=O)N2CCN(C(=O)CSc3nc4ccc(C)cc4[nH]3)CC2)cc1 | 108%
COc1ccc(-c2nnc3c4[nH]cnc4ncn23)c(OC)c1 | 9.32% (active)
O=C(N/N=C/c1ccc(Cl)cc1Cl)c1ccccc1Nc1cccc(C(F)(F)F)c1 | 58.4%
Nc1ccc(Oc2c(F)c(F)c(Oc3ccc(N)cc3)c(F)c2F)cc1 | 82.9%
COc1cc(OC)c2c(c1Cl)O[C@]1(C2=O)C(OCc2ccccc2)=CC(=O)C[C@H]1C | -4.76% (active)
c1ccc(Nc2ccc(Nc3nc(-c4ccccc4)nc4ccccc34)cc2)cc1 | 48.9%
O=[N+]([O-])c1ccc2[nH]cc(-c3c4ccccc4cc4[nH]c5ccc([N+](=O)[O-])cc5c34)c2c1 | 11.6%
[N-]=[N+]=NCc1cccc(/C(O)=C/C(=O)C(=O)O)c1 | 90.7%
Cc1cc2c(cc1C)[n+](Cc1ccc3ccccc3c1)cn2Cc1ccc2ccccc2c1 | -49.6% (active)
N/C(=N\c1nc2ccccc2s1)NC(=O)Nc1ccccc1Cl | 10.1%
CN1CCC[C@@H]1CCO[C@](C)(c1ccccc1)c1ccc(Cl)cc1 | 70.4%
Cc1nn2c(/C=C3/C(=O)Nc4cc(Cl)ccc43)c(-c3ccccc3)nc2s1 | -19.6% (active)
CC[N+](CCCCCCCCCC[N+](CC)(c1ccccn1)c1ccccn1)(c1ccccn1)c1ccccn1 | 1.5% (active)
CN(C)c1ccc(-n2nc3ccccc3n2)cc1 | 357%
O=C1/C(=C/c2ccccc2O)C(=S)SN1Cc1ccco1 | 66.8%
CCCCN=C(N)c1ccc(OCCSCCOc2ccc(C(N)=NCCCC)cc2)cc1 | 26.2%
CCOC(=O)CCC(=O)O[C@H]1[C@H](O[C@@H]2[C@@H](C)[C@H](O[C@H]3C[C@@](C)(OC)[C@@H](O)[C@H](C)O3)[C@@H](C)C(=O)O[C@H](CC)[C@@](C)(O)[C@H](O)[C@@H](C)C(=O)[C@H](C)C[C@@]2(C)O)O[C@H](C)C[C@@H]1N(C)C | 97.2%

SMILES | growth
CN(C)c1ccc(-c2nc3ncc(Br)cc3o2)cc1 | 74%
CC(NC(=O)Oc1cccc2ccccc12)c1ccccc1 (stereo not given) | 109%
NS(=O)(=O)c1ccc(-n2ncc3c(NC4CCCCC4)ncnc32)cc1 | 91%
COc1ccc(C(=O)COc2cccc(/C=C3\COc4ccc5ccccc5c4C3=O)c2)cc1 | 2.86% (active)
CCCCCc1c(C)[nH]c(/C=C2\N=C(c3ccc[nH]3)C=C2OCc2ccccc2)c1C | -46.2% [100 µM] (active)
NS(=O)(=O)c1cc(C2(O)NC(=O)c3ccccc32)ccc1Cl (stereo not given) | 93.2%
CCOc1cc(/C=C/C(=O)CC(=O)/C=C/c2ccc(OC(=O)CNc3nc4ccc(OC)cc4s3)c(OCC)c2)ccc1OC(=O)CNc1nc2ccc(OC)cc2s1 | -27.2% (active)
O=C(NCCNC(=O)Oc1cccc2ccccc12)Oc1cccc2ccccc12 | 92.5%
CNc1nc(NC2CCCC2)nc(Sc2ccc(OC)cc2)n1 | -11.2% [100 µM] (active)
Cc1onc(-c2ccccc2Cl)c1C(=O)N[C@@H]1C(=O)N2[C@@H]1SC(C)(C)[C@@H]2C(=O)O | 95.4%
COc1cc(/C=C/C(=O)C(C(=O)/C=C/c2ccc(OC(=O)CCNc3nnc(C)s3)c(OC)c2)C(=O)CCNc2nnc(C)s2)ccc1OC(=O)CCNc1nnc(C)s1 | -75.2% (active)
Nc1nc2c(c(=O)[nH]1)C1(C(=O)Nc3ccccc31)c1c(nc(N)[nH]c1=O)N2 | 96.2%
O=C1c2cccc(NCCN=Cc3ccccc3O)c2C(=O)c2c(NCCN=Cc3ccccc3O)cccc21 | -9.08% (active)
COc1ccc(C2CC(c3ccc(Nc4ccnc5cc(Cl)ccc45)cc3)=NN2C(C)=O)cc1 (stereo not given) | 33.8%
COc1cc(Cl)cc(-c2nn(-c3cccc(NC(=O)c4cc(C(F)(F)F)cc(C(F)(F)F)c4)c3)cc2-c2ccncc2)c1 | 43.6%
O=c1[nH]c(N2CCC(Cc3ccccc3)CC2)nc2sc3c(c12)CCCC3 | 107%
Nc1c(C(=O)Nc2cccc(Cl)c2)sc2nc3c(cc12)C(O)CCC3 (stereo not given) | 6.38% (active)
Cc1ccc(S(=O)(=O)NCCN2c3nc4ccccc4cc3Sc3cc4ccccc4nc32)cc1 | 78.7%
COC(=O)c1cc2c(/C=C3/NC(=S)NC3=O)coc2n1C | 75.8%
NC(=O)c1cc(Cl)ccc1NC(=O)c1ccccc1-c1ccccc1 | 19%
